Data: the supplement of paper PMC10681739

Legend:
RUNX1 [1] = biological target: RUNX1 (UniProt Q01196); test: RUNX1 binding intensity (PBM fluorescence), RUNX1 alone (arbitrary fluorescence units); higher = stronger binding; conditions: RUNX1 concentration 2 nM; ETS1 concentration 0 nM
Procedure: (§1)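 Cooperative gcPBM on 36-bp genomic probes with neighbouring ETS1 and RUNX1 sites. Recombinant human RUNX1 (2 nM) was incubated alone or with ETS1 (25 nM) and detected with anti-RUNX1 antibody plus Alexa488 secondary. Values are medians over 4 replicate spots; the RUNX1+ETS1 data were normalised to the RUNX1-only data. The probes sit in constant array flanks that are not printed.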

RUNX1 [2] = biological target: RUNX1 (UniProt Q01196); test: RUNX1 binding intensity (PBM fluorescence) in presence of ETS1, normalised to RUNX1-only experiment (arbitrary fluorescence units); higher = stronger binding; conditions: RUNX1 concentration 2 nM; ETS1 concentration 25 nM
Procedure: as §1

ETS1 [3] = biological target: T1, ETS1 (UniProt P14921); test: ETS1 binding intensity (PBM fluorescence), ETS1 alone (arbitrary fluorescence units); higher = stronger binding; conditions: ETS1 concentration 1 nM; RUNX1 concentration 0 nM
T1 sequence: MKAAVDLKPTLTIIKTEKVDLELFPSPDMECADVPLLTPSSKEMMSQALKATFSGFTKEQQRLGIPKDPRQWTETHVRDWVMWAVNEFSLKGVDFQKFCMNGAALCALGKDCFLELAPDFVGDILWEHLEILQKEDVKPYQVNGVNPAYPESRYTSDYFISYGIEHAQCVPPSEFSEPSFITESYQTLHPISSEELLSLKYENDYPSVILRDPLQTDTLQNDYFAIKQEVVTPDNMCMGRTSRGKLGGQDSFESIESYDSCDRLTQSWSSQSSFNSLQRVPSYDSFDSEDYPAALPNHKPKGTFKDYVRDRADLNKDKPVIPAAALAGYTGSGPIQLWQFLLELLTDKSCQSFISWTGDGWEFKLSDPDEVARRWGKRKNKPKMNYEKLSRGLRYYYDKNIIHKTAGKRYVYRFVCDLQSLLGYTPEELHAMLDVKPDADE

ETS1 [4] = biological target: T1, ETS1; test: ETS1 binding intensity (PBM fluorescence) in presence of RUNX1, normalised to ETS1-only experiment (arbitrary fluorescence units); higher = stronger binding; conditions: ETS1 concentration 1 nM; RUNX1 concentration 25 nM
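Throughout, for RUNX1 binding intensity (PBM fluorescence) in presence of ETS1, normalised to RUNX1-only experiment: Full-length recombinant human ETS1 or RUNX1 bound to double-stranded 36-bp genomic probes on microarrays, detected by protein-specific primary antibody and Alexa488 secondary, spot fluorescence as median of four replicate spots.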
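Throughout, for RUNX1 binding intensity (PBM fluorescence), RUNX1 alone: Full-length recombinant human RUNX1 bound to double-stranded 36-bp genomic probes on a high-density microarray, scored as Alexa488 fluorescence per spot via anti-RUNX1 antibody, median of four replicate spots.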

RUNX1, sequence (Q01196 whole entry): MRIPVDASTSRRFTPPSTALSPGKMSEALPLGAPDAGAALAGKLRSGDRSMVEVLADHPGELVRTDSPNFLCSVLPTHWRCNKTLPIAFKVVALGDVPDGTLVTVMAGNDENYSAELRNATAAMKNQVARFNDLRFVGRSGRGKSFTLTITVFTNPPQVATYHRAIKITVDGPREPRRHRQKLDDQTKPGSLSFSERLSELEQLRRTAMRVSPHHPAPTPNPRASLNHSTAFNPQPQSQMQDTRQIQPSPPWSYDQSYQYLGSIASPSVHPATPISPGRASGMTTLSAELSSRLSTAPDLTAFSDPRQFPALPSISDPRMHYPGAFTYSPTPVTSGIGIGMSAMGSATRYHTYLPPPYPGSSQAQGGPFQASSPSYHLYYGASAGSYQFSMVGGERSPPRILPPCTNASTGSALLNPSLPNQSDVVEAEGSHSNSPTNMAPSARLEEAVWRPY

Sequence | RUNX1 binding intensity (RUNX1 [1]) | RUNX1 binding intensity (RUNX1 [2]) | ETS1 binding intensity (ETS1 [3]) | ETS1 binding intensity (ETS1 [4])
CTTCTTCCTGCTGAGACTGATACAGCCCGCAAAGCT | 994 | 1800 | – | –
CCATTTCCCCCATCACTTTGAATTGTGGTTCTTCTC | 1590 | 2920 | – | –
GCTTAAGGAAGGGACAACTAGAGTGGGTTACTCTGC | 863 | 717 | – | –
TTCATAAAGGAGAGGAAACCTGACCACGACAGAAAG | 897 | 754 | – | –
CTCAGGTTATCTAGGAAATCTACCGCACGCTAAAGT | 858 | 793 | – | –
TATCGACAAAAGTTCCGGCCCGCGGTAGCGGAGGGA | 879 | 970 | – | –
ATGTCAGGAAGAGGCTCAGGGCTGTGGTTTCTCTGT | 979 | 1070 | – | –
ATTTTAGCATTTTCCTGCTCGGAGACCACATGTTTG | 1170 | 1220 | – | –
CCCAGAGCTTCCGATTGGCTCTTCTGTGGTGGCGGG | 1010 | 1170 | – | –
AGTTTCCTGAACTCAGAGCACAGTTGTGGTGCAGAA | 743 | 1270 | – | –
TCCAGCCCCACCGGAAGTGGATGTGGTTAATCTAGT | 955 | 6380 | – | –
GAGTTCTCCGCTTCCTTGCGGCCGGCGGGATTAGCC | 907 | 1030 | – | –
GCCTCCTTCCTGGGCTCCTTTAAGAGGGTGGTAACG | 743 | 1130 | – | –
AGCTTCCGAGTCTGTTGTGGAGTGGGAACCGCGACT | 724 | 1020 | – | –
TTACTTCCTGAGGGTGCACAGGCTGTGGTCGTCTAT | 760 | 2070 | – | –
TCCACAGCCGGTTCCGGCCGGTTCCCACAAGCCCCT | 844 | 1130 | – | –
GGGCGGAAGGGGTTCGCACGCCAAGAACCGCCATGC | 855 | 683 | – | –
CAAGGAGGCTTCCTGCGTGGGGCCGCAGAGCGAGTC | 658 | 869 | – | –
TTACCCCGGCGGAACGGAGGCCTGCGGTCGCGGCGG | 941 | 1210 | – | –
GAGTGGGCGGAAATCCGTGCCTGGCAGACCACAAAG | 765 | 1500 | – | –
GCCAAGGCCTTCCGCCGAGTTGGTTTTTGGGTTGTT | 867 | 952 | – | –
GAAGTGTGCTCTTCCGGTACCTGCGGTTCGTTGCGC | 808 | 2670 | – | –
TGATAAAACACAGGATGTGGTAAGGGAGCTGGCCAA | – | 4550 | 3350 | 14200
TGCAGCTTCCTGTCTGAGGCTTTGTGGTCCTTTCAT | – | 2480 | 753 | 889
CCAGCGGAAAGCCGGTCAGGGGGAACCGCGGCGGGG | 893 | 758 | – | –
TACAGCTTCCTTCACCCCACTTGTGGCCTGGGTTAC | 814 | 913 | – | –

Sequence | RUNX1 binding intensity (RUNX1 [1]) | RUNX1 binding intensity (RUNX1 [2]) | ETS1 binding intensity (ETS1 [3]) | ETS1 binding intensity (ETS1 [4])
CTCCCGGACGCTAACGTCTGGCAAACCACATTGCCC | 993 | 857 | – | –
AGCGACAGCGGATGCTCTCTGGCCGCAACATTCTTT | 769 | 1080 | – | –
TCCTGCCCTCCCATCCTGTGGTCAGAGGCCAGGGCT | 854 | 1580 | – | –
GATGACTTCCTCAGTTCAGGGCTATGTGCGGGGGAG | 833 | 1060 | – | –
TTGCTCGGCTTCCTGGAGCTGTGGTCCGTGTGGGCT | 708 | 1020 | – | –
CGGCGCCTTCCGCAGAGGGACTGCGGCTTTCTGCGC | 946 | 1390 | – | –
GCCCCTTTTTCCTGGGATGAGCGGTTAGCGGAGGGG | 1090 | 1080 | – | –
GGCGCTAGGCTTCCGGATCGCGGTGGGCGGAGTTCA | 678 | 1230 | – | –
TTAGAGCTGACATCCTTGCGGTCCACAGCCTCCAAA | 961 | 1090 | – | –
TAAATCGGAAACTCGCCGCTCAGCCCGCAGCCGCCG | 901 | 808 | – | –
CGGGGTTTCCTGGTGGCTGCGAGCGGTGGGGACGGC | 728 | 1140 | – | –
AGACTCCATCCGCCATGTTGGATGCCGCAGATTCGC | 813 | 1050 | – | –
CTTTGTTACTTTGGGGAAATGTGGTTCTGCGCCACC | 1110 | 927 | – | –
ACCTCAAGCCCAGGATGTGGTTTGGCCACTATTGAG | 804 | 1680 | – | –
ATGGTCCAGGAAGATAAGGGCTGAAAACCACCCACT | 857 | 824 | – | –
CGGCGCGGCGGACGTTGCTGCGGTAGGACGTGCCCG | 838 | 875 | – | –
TTTCTTCTGATCTTCCTCCCCGCACGTCTGCACAGG | 1220 | 1020 | – | –
CAGACACCAACGCTCGGAAACCGCCAGACACCAAGG | 1030 | 888 | – | –
CCCTTCCTGTGAGGGAGGTTCCAGTTCCCACAGCGG | 782 | 1670 | – | –
GGCAGCCGATGCATCCTGCGGTGTGTGGCCCTCAGA | 787 | 1040 | – | –
ATAGACCCAGCCCGTCCGGTAACCGCGCTCCTCGAT | 836 | 913 | – | –
GTTGGTCGCGCGCCTTCCTGCGGCTAAGATGGCGAC | 749 | 923 | – | –
GAAACGTCACCCAGAGGAAACCCACAAGGGGCGTGG | 875 | 836 | – | –
ACGAGAGTCTAGAGGAAACCAACCCGCAACTCACTG | 892 | 868 | – | –
CTGAGACATCCTGATAATTCTGTGGGTTACCCCAAA | 728 | 1280 | – | –
CCAGTGCAGAAACATCCCTCCTGCCGCAGCTTTGTC | 1020 | 896 | – | –
